Measured values reported in PubChem BioAssay AID1347075 (National Center for Advancing Translational Sciences (NCATS), 2019).
The whole screen tested about 400,000 compounds, of which about 5,500 (1.4%) were called active. Entries that show only a call come without a potency. Another 9% or so got no clear call; they are omitted. Calls follow the shape of the dose curve; as a rule, active = well fitted cell-killing curve with a large enough effect; inconclusive = small, poorly fitted or top-dose-only effect, or effect the other way; inactive = flat fitted curve, though single readings scatter. Only a selection was taken, and actives are over-represented in it overall.

Experiment: qHTS assay for MDR1-selective chemotherapeutics: Primary screen using the parental adenocarcinoma cell KB-3-1; also: nearly all actives have a fitted effect of over 60% in size
Conditions: KB-3-1 viability, CellTiter-Glo ATP luminescence, 72 h; series mostly up to 46.1 µM
Excerpt: A prime difficulty in effectively treating cancer is the development of cellular resistance to multiple structurally unrelated anticancer drugs, a phenomenon known as multidrug resistance (MDR). […] Numerous strategies to overcome P-gp-mediated MDR have been explored, including the design of drugs that evade recognition and efflux, and development of inhibitors to block efflux and restore drug accumulation. […] An alternative approach is to exploit resistance by identifying drugs that target MDR cells over the non-resistant parental cells from which they were selected. […] The development of MDR1-selective agents represents a new strategy for resolving multidrug resistance, as it remains a long-standing clinical challenge for cancer chemotherapy.
Our goal is to identify compounds that selectively kill P-gp-expressing MDR cells. We will identify MDR1-selective compounds by comparing toxicity of compounds in the screening library against parental, drug-naive (KB-3-1) adenocarcinoma cells as well as their drug-selected MDR sub-line (KB-V1). The differential toxicity of compounds against these two cell lines will be used to identify MDR1-selective compounds, whose cytotoxicity is potentiated, rather than diminished, by P-gp expression. This assay will be utilized to conduct a quantitative high-throughput screen (qHTS) in collaboration with the NIH Chemical Genomics Center to identify selective agents, and probe hits arising from the screen will be validated using secondary assays and characterized through a well-established follow-up research program. This screen was run against the entire NCGC library collection of about 400,000 compounds.
NIH Molecular Libraries Probe Production Network [MLPCN]
NIH Chemical Genomics Center [NCGC]
PI: Michael Gottesman PhD, National Cancer Institute, NIH
Briefly, 5 microL of media containing either KB-3-1 cells (columns 1-2, 4-48) are dispensed into Greiner white, treated solid-bottom 1536-well assay plates (media-only control is added to column 3). Compounds are then transferred via Kalypsys pin tool equipped with 1536-pin array (10 nL slotted pins, V&P Scientific, San Diego, CA). Following addition of compound, the plates are incubated at 37 degrees C for 72 hours. CellTiter-Glo (2.5 µL/well) is then added, and the plates are read in a ViewLux reader (Perkin-Elmer, clear luminescence filter, 1 second exposure, 1x binning) following a 10 minute incubation. All cells are dispensed in DMEM phenol-red free media containing 10% FBS.
Library plates were screened starting from the lowest and proceeding to the highest concentration. Vehicle-only plates, with DMSO being pin-transferred to columns 5-48, will be inserted uniformly at the beginning and the end of each library in order to monitor and record any shifts in the background, which can be affected by reagent dispensers or loss in enzyme activity over time. Screening data will be corrected, normalized, and concentration-effect relationships will be derived by using publicly-available NCGC, NCATS curve fitting algorithms (http://ncgc.nih.gov/pub/openhts).
Potency is read from the fitted curve at half-maximal effect.

| Compound | Potency |
| --- | --- |
| COc1ccc(-c2cc(NCc3ccc(F)cc3)n3cnnc3n2)cc1 | inactive |
| O=c1c2cc(Br)ccc2nc(-c2cccc(Cl)c2)n1O | 9.2 µM (active) |
| Cc1cc(C(=O)Nc2cccc(C(F)(F)F)c2)c2c(C)nn(-c3cccc(F)c3)c2n1 | 18.4 µM (active) |
| O=C(CC1Oc2ccccc2NC1=O)NCc1ccc(F)cc1 (stereo unspecified) | inactive |
| COc1ccc(CNC(=O)c2ccc3c(O)c(S(=O)(=O)c4ccccc4)c(=O)[nH]c3c2)cc1 | inactive |
| CCOc1ccc(CNC(=O)c2cc(-c3ccc(Cl)s3)nc3ccccc23)cc1 | inactive |
| CCc1ccc(NC(=O)CN2C(=O)COc3ccc(S(=O)(=O)N4CCCC4)cc32)cc1 | inactive |
| CN(C)c1ccc(C(CNS(=O)(=O)c2cc(F)ccc2F)N2CCOCC2)cc1 (stereo unspecified) | inactive |
| O=C1CCCC2=C1[C@@]1(CCC(c3ccccc3)C1)N=C(Nc1nc3ccccc3o1)N2 (stereo partly specified) | inactive |
| COc1ccc(NC(=O)c2ccc3nc(CCc4ccccc4)oc3c2)c(OC)c1 | inactive |
| CNC(=O)c1ccc(-c2nc(CN3CCc4ccccc43)c(C)o2)cc1 | inactive |
| C/C(=N/NC(=O)CC(=O)N/N=C(\C)c1ccc([N+](=O)[O-])cc1)c1ccc([N+](=O)[O-])cc1 | inactive |
| CCOC(=O)C1CCN(c2csc3ccc(C)cc3c2=O)CC1 | inactive |
| COc1ccc(O)c(/C=N/N=C/c2cccc([N+](=O)[O-])c2)c1 | inactive |
| CN(Cc1cncn1C)c1ncnc2ccc(-c3ccc4c(c3)OCO4)cc12 | inactive |
| CN(C)c1ccc(/C=C/C(=O)c2ccc(O)cc2)cc1[N+](=O)[O-] | 20.6 µM (active) |
| Cc1ccc(C(=O)Cn2cccn2)cc1 | inactive |
| CC(C)c1cc(C(=O)N/N=C/C(Br)=C/c2ccccc2)n[nH]1 | 10.3 µM (active) |
| COc1ccc(Nc2cc(Sc3ccc(OC)cc3)ncn2)cc1 | inactive |
| CCC(O)CNc1nc(-n2nc(C)cc2C)nc2sc3c(c12)CC(C)(C)OC3 (stereo unspecified) | inactive |
| CCn1c(C(O)c2cc(OC)ccc2OC)nc2ccccc21 (stereo unspecified) | inactive |
| Cc1cccc(-n2ncc(C(=O)N3CCC(C)CC3)c2C2CCN(C(=O)OC(C)(C)C)CC2)c1 | inactive |
| O=C(OCC(=O)N1CCN(C(=O)c2ccco2)CC1)c1cccc(O)c1 | inactive |
| N#Cc1ccc(OC2=NS(=O)(=O)c3ccccc32)cc1 | inactive |
| Cc1nnc(N2CCC(C(=O)Nc3ccc(F)cc3)CC2)c2nn(-c3ccc(Cl)cc3)c(C)c12 | inactive |
| COc1ccc(-c2nc3c4ccccc4n(CC(=O)Nc4ccc(C(C)=O)cc4)c(=O)n3n2)cc1 | inactive |

| Compound | Potency |
| --- | --- |
| CCC1CCCCN1C(=O)Cn1c(=O)n(CCCCCC(=O)NCc2ccccc2)c(=O)c2sccc21 (stereo unspecified) | inactive |
| COc1cc(NC(=O)CN2CCN(S(=O)(=O)c3ccc(Br)cc3)CC2)cc(OC)c1 | inactive |
| Cc1cc(O)c(C(c2ccccc2)N2CCN(c3ccccc3F)CC2)c(=O)n1Cc1ccco1 (stereo unspecified) | inactive |
| COc1cc(Cl)c(NC(=O)CC(C)S(=O)(=O)c2cc3c(cc2C)NC(=O)CO3)c(OC)c1 (stereo unspecified) | inactive |
| CCS(=O)(=O)N1CCc2cc(C(=O)N3CCN(c4ccccc4OC)CC3)ccc21 | 14.6 µM (active) |
| CC1=C(C(=O)OCC2CCCCC2)C(c2c(F)cccc2Cl)CC(=O)N1 (stereo unspecified) | inactive |
| CCOC(=O)Cc1ccc(NC(=O)Nc2c[nH]c(=O)[nH]c2=O)cc1 | inactive |
| Cc1ccc(Cn2c(C)c3cnn(CC(=O)NCc4ccccn4)c(=O)c3c2C)cc1 | inactive |
| O=[N+]([O-])c1ccccc1S(=O)(=O)Nc1cccc2cccnc12 | inactive |
| COCCNC(=O)c1ccc(S(=O)(=O)c2ccc(Cl)cc2)c(NC(C)=O)c1 | inactive |
| Cc1ccc(S(=O)(=O)N2CCN(c3nc(-n4cnc5ccccc54)nc4ccccc34)CC2)cc1 | inactive |
| CCCN1CCc2nc(N3CCN(C)CC3)ncc2C1 | inactive |
| O=C1OC(C(=O)Nc2cccc(Br)c2)Cc2ccccc21 (stereo unspecified) | inactive |
| COc1ccc2ncc3c(-c4ccc(C)c(C)c4)nn(CC(=O)NC4CCCC4)c3c2c1 | inactive |
| Cc1ccc2nc(NC(=O)c3nc(SCc4ccccc4F)ncc3Cl)sc2c1 | inactive |
| COc1ccc(C(C)=O)cc1CSc1nc2nc(C)cc(C)n2n1 | inactive |
| Cc1cccc(NC(=O)c2nc(S(=O)(=O)Cc3ccccc3)ncc2Cl)c1 | 5.8 µM (active) |
| O=C(CCC(=O)N1CC2CCCN2c2ccccc21)NCc1ccccc1Cl (stereo unspecified) | inactive |
| Cc1ccc(C)c(S(=O)(=O)N2CCN(c3ncnc4sccc34)CC2)c1 | 9.2 µM (active) |
| CN(C)C(=S)N=c1ssc(=S)n1Cc1ccco1 | 4.11 µM (active) |
| O=C(Nc1nc2ccc([N+](=O)[O-])cc2s1)c1ccc(S(=O)(=O)N2CCCc3ccccc32)cc1 | 2.06 µM (active) |
| Cc1cccc(C)c1NC(=O)CCS(=O)(=O)c1cccc2nsnc12 | inactive |
| COc1ccc(N(C)C(=O)C2CCN(S(=O)(=O)c3cc(Br)cc4c3N(C(C)=O)CC4)CC2)cc1 | inactive |
| COc1ccc(CNc2nc(-c3ccc(Cl)cc3)cc(C(F)(F)F)n2)cc1 | inactive |
| COc1ccc(Cl)cc1NC(=O)CSc1nc(-c2cccs2)cc(C(F)(F)F)n1 | inactive |
| COc1ccc(-c2noc(CSc3nc(C)cc(=O)[nH]3)n2)cc1OC | inactive |

| Compound | Potency |
| --- | --- |
| CCC1CCCCN1Cc1c(O)ccc2c(=O)c(Oc3ccccc3Cl)c(C(F)(F)F)oc12 (stereo unspecified) | inactive |
| CCc1nn(CC(=O)N2CCN(c3ccc(Cl)cc3)CC2)c(=O)c2cc3occc3n12 | inactive |
| Cc1ccc(C)c(N2CCN(C(=O)C3CCC(CNS(=O)(=O)c4cccs4)CC3)CC2)c1 (stereo unspecified) | inactive |
| CC(=O)c1ccc(NC(=O)C2CCN(S(=O)(=O)c3c(C)noc3/C=C/c3ccc(C)cc3)CC2)cc1 | inactive |
| CCC(=O)N1CCc2cc(Br)cc(S(=O)(=O)NCc3ccc(Cl)cc3)c21 | inactive |
| CCN(C(=O)c1ccc(Br)cc1)c1ccccc1 | inactive |
| CCc1ccc(CCC(=O)Nc2ccc(S(N)(=O)=O)cc2)o1 | inactive |
| CCN(Cc1ccccc1)S(=O)(=O)c1ccc2c(c1)CCCN2C(C)=O | inactive |
| Nc1nnc2c(C(F)(F)F)nc3ccccc3n12 | inactive |
| CC1(C(=O)NCc2ccco2)Cc2c(-c3ccc4c(c3)OCO4)ccnc2O1 (stereo unspecified) | 2.59 µM (active) |
| COc1cccc(C(=O)NCCS(=O)(=O)NCC2CCCO2)c1 (stereo unspecified) | inactive |
| Cc1nn(-c2ccccc2)c(C)c1NC(=O)CCl | 14.6 µM (active) |
| COc1ccc(C(=O)c2oc3ccccc3c2NC(=O)COc2cccc(C)c2)cc1 | inactive |
| CNC(=O)CN1C(=O)c2cccnc2Sc2ccccc21 | inactive |
| CC(C)(C)OC(=O)N(Cc1ccco1)S(=O)(=O)c1ccccc1Br | inactive |
| Cc1nc2ccc(S(=O)(=O)N(CC(=O)Nc3ccc(F)cc3)Cc3ccccc3)cc2s1 | inactive |
| COc1ccc(-c2onc(C)c2C)cc1S(=O)(=O)NCC1CCN(Cc2cccc(F)c2)CC1 | inactive |
| CC(C)Cn1c(-c2ccc(S(=O)(=O)N3CCOCC3)cc2)csc1=Nc1cc(Cl)ccc1Cl | inactive |
| COc1cccc(NC(=O)Nc2ccc3c(c2)N(C)C(=O)c2ccccc2S3)c1 | inactive |
| O=C(CCc1nc(CN2CCN(S(=O)(=O)c3ccc(Cl)cc3)CC2)no1)N1CCCCC1 | inactive |
| NC(=O)C1(N2CCCCC2)CCN(C(=S)Nc2ccc(Cl)cc2)CC1 | 11.6 µM (active) |
| CC(C)Oc1ccc(NC(=O)c2cc3ccccc3o2)cc1 | inactive |
| CCc1ccc(N(CC)C(=O)CCn2cnc3onc(-c4ccc(F)cc4)c3c2=O)cc1 | inactive |
| Cc1onc(-c2ccccc2Cl)c1C(=O)OCc1nnc(-c2ccccc2)o1 | inactive |
| COc1ccc(-c2nnc(SCC(=O)Nc3ccccc3C)o2)cc1OC | inactive |
| O=C(COc1ccccc1F)Nc1ccc(C(=O)OCc2cc(=O)n3nc(C4CC4)sc3n2)cc1 | inactive |

| Compound | Potency |
| --- | --- |
| Cc1ccc(CNC(=O)COc2ccc3c(c2)CCC3)cc1 | inactive |
| NC(=O)CSc1nc2c(oc3ccccc32)c(=O)n1Cc1ccccc1 | inactive |
| COc1ccc(C)cc1Nc1nc2ccccc2c2nnc(C)n12 | inactive |
| C/C(=N\N)c1c(-c2ccccc2)c2cc(Br)ccc2[nH]c1=O | inactive |
| Cn1c2ccccc2c(=O)c2c(=O)n(Cc3ccco3)c(COc3ccccc3)nc21 | 7.31 µM (active) |
| CCOc1ccc(NC(=O)CCC(=O)N2CC(C)Oc3ccc(C)cc32)cc1 (stereo unspecified) | inactive |
| Cc1ccc(C)c(Oc2c(C(F)(F)F)oc3c(CN4CCN(C)CC4)c(O)ccc3c2=O)c1 | inactive |
| Cc1cccc(CNS(=O)(=O)c2ccc(-c3cnc(C4CC4)o3)cc2)c1 | inactive |
| O=C(Nc1ccc2c(c1)OCO2)c1cc(-c2cccc(Cl)c2)on1 | inactive |
| O=C(Cn1nnc(-c2ccc3c(c2)OCO3)n1)NCc1ccco1 | inactive |
| CCCCOC(=O)CSc1ncnc2sc3c(c12)CCC(C)C3 (stereo unspecified) | inactive |
| COc1ccc(-c2cccc(NS(=O)(=O)c3cc(C)c(OC)c(C)c3C)c2)nn1 | 3.66 µM (active) |
| Oc1ccc2ccccc2c1N=Nc1nccs1 | 14.6 µM (active) |
| COc1ccc(CNC(=O)c2cc3cccc(OC)c3oc2=O)cc1 | inactive |
| O=C(Oc1ccc(-c2nc(-c3ccccn3)no2)cc1)c1ccccc1 | 7.31 µM (active) |
| COc1ccccc1NC(=O)CN1C(=O)c2ccccc2Sc2ccc(C(=O)N3CCCC3)cc21 | inactive |
| CC1(C(=O)O)CCN1C(=O)/C=C/c1ccccc1 (stereo unspecified) | inactive |
| O=C1O/C(=C\c2ccc(O)cc2)C(O)=C1c1ccc(O)cc1 | inactive |
| CC[n+]1cc(C)ccc1/C=C/c1ccc(N(C)C)cc1 | 1.84 µM (active) |
| CCn1c(C)c(C)c2cc(C(=O)N3CCN(c4cccc(C)c4C)CC3)ccc21 | inactive |
| CCOc1ccccc1CNC(=O)c1cnc2c(-c3ccc(OCC)c(OCC)c3)c(C)nn2c1C | inactive |
| CCCCCc1c(Cc2ccccc2)ncn1CCc1ccccc1OC | 16.4 µM (active) |
| Cc1cc(C)cc(-n2ccnc2SCC(=O)Nc2nc3ccccc3s2)c1 | inactive |
